SMILES strings stand for the structures. The whole screen tested about 37,000 compounds, of which about 2,800 (7.6%) were called active. About 1% were inconclusive and are not listed. What follows is part of a selection rich in actives, with near analogues and random picks from the rest. A number with no mark means an inactive call. No stated cut-off is given here; in the data, active means inhibition above about 80%; inconclusive means no clear call, values can overlap the other calls; inactive means below that.

The experiment can be described thus: NOMO-1 AML cell viability reduction, primary screen, STK33 inhibitor project, CellTiter-Glo luminescence (AID 2330). As to conditions: NOMO-1 AML viability, 72 h, active compounds read high, concentration not given here. Background: Cellular ATP, detected with luciferase, serves as a proxy for viable cell number.
Regarding `CC(C)NC(=O)N(C)C[C@H]1Oc2ccc(NS(C)(=O)=O)cc2CC(=O)N([C@@H](C)CO)C[C@@H]1C`, the inhibition was -17.4%.
For the compound `COc1ccc(S(=O)(=O)Nc2ccc3c(c2)C(=O)N([C@@H](C)CO)C[C@H](C)[C@H](CN(C)Cc2ccc(C(F)(F)F)cc2)O3)cc1`, the inhibition is 50.5%.
Turning to `C[C@H](CO)N1C[C@H](C)[C@H](CN(C)S(=O)(=O)c2cn(C)cn2)Oc2c(NC(=O)c3ccncc3)cccc2C1=O`, the inhibition was 29.1%.
The value for `S=C(NCC1CC1)Nc1ccc(Cl)cc1` was 34.8%.
To `C[C@@H]1CN([C@@H](C)CO)C(=O)c2cc(NC(=O)Cc3ccccc3)ccc2O[C@@H]1CN(C)Cc1ccc(Oc2ccccc2)cc1` belongs 112% (active).
To `C[C@H]1CN([C@@H](C)CO)C(=O)c2cccc(NC(=O)Nc3ccc(C(F)(F)F)cc3)c2O[C@H]1CN(C)S(=O)(=O)c1ccccc1` belongs 54.4%.
For the compound `Cc1noc(C)c1S(=O)(=O)Nc1ccc2c(c1)CC(=O)N([C@H](C)CO)C[C@H](C)[C@H](CN(C)S(=O)(=O)c1cn(C)cn1)O2`, the inhibition was -3.68%.
The value for `CC(C)NC(=O)N(C)C[C@@H]1Oc2ccc(NS(=O)(=O)c3cn(C)cn3)cc2C(=O)N([C@@H](C)CO)C[C@@H]1C` was 18.9%; that for `C[C@@H]1CN([C@H](C)CO)C(=O)Cc2cc(NC(=O)Nc3ccc(C(F)(F)F)cc3)ccc2O[C@H]1CN(C)Cc1ccc(-c2ccccc2)cc1` was 128% (active); that for `CC(=O)c1cccc(NC(=O)CN(C)S(=O)(=O)c2ccc3ccccc3c2)c1` was 19.7%.
To `C[C@H]1CN([C@@H](C)CO)C(=O)Cc2cc(NC(=O)C3CCCCC3)ccc2O[C@H]1CN(C)C(=O)Nc1ccc(C(F)(F)F)cc1` belongs 11.2%.
To `C[C@H](CO)N1C[C@H](C)[C@H](CN(C)Cc2ccncc2)Oc2ccc(NC(=O)Cc3cn(C)c4ccccc34)cc2CC1=O` belongs 6.89%; to `O=C(Nc1ccc(OCc2ccccc2)cc1)OCC1CN(Cc2ccccc2)CCO1` (configuration not stated), 113% (active).
As to `C[C@H]1CN([C@@H](C)CO)C(=O)c2cc(NS(=O)(=O)c3cn(C)cn3)ccc2O[C@H]1CN(C)CC1CCCCC1`, the inhibition was 0.874%.
Consider `O=C1CC(c2ccccc2)C(=O)N1c1ccc(F)cc1` (configuration not stated), for which the inhibition is 22.5%.
`C[C@H](CO)N1C[C@H](C)[C@H](CN(C)Cc2ccccc2)Oc2ccc(NC(=O)Cc3ccccc3)cc2C1=O`: the inhibition was 7.66%.
The value for `O=C(O)CCSc1nnc2c(n1)[nH]c1ccccc12` was 16.8%; that for `Oc1cc2c(cc1O)CN(C(=S)NCCc1ccc(Cl)cc1)CCC2` was 96.6% (active); that for `C[C@H]1CN([C@@H](C)CO)C(=O)Cc2cc(NC(=O)Cc3ccccc3)ccc2O[C@@H]1CN(C)Cc1ccc(Cl)c(Cl)c1` was 96.8% (active).
The value for `CCn1c(SCC(=O)O)nnc1-c1ccc(OC)cc1` was -32.5%.
As for `CC(=O)Nc1ccc(NC(=O)COc2ccccc2C(=O)Nc2cccc(Cl)c2Cl)cc1`, the inhibition is -3.66%.
To `C[C@@H]1CN([C@@H](C)CO)C(=O)Cc2cc(NC(=O)Cc3ccccc3)ccc2O[C@@H]1CN(C)Cc1ccc(Oc2ccccc2)cc1` belongs 127% (active).
The value for `C[C@@H]1CN([C@H](C)CO)C(=O)c2cc(NC(=O)Cc3cn(C)c4ccccc34)ccc2O[C@H]1CN(C)S(C)(=O)=O` was 15.5%; that for `COc1cc(-c2coc3cc(O[C@@H]4O[C@H](CO)[C@@H](O)[C@H](O)[C@H]4O)c(OC)c(O)c3c2=O)cc(O)c1OC` was -24%; that for `C[C@@H]1CN([C@@H](C)CO)C(=O)c2cccc(NC(=O)c3cnccn3)c2O[C@H]1CN(C)S(=O)(=O)c1cccs1` was 9.49%.
As for `Cc1ccc([N+](=O)[O-])cc1NC(=O)CSC1=NCCS1`, the inhibition is 21.4%.
To `Cc1cc2c(=O)n(C)c(SCC(=O)c3cc4ccccc4o3)nc2s1` belongs -4.22%; to `C[C@H]1CN([C@@H](C)CO)C(=O)c2cc(NC(=O)Cc3cn(C)c4ccccc34)ccc2O[C@H]1CN(C)Cc1ccc(Cl)c(Cl)c1`, 84% (active); to `C[C@@H]1CN([C@H](C)CO)C(=O)c2cccc(NC(=O)Nc3cccc4ccccc34)c2O[C@@H]1CN(C)C(=O)Nc1ccc(F)cc1`, 97% (active).
To `C[C@H]1CN([C@@H](C)CO)C(=O)c2cc(NS(=O)(=O)c3ccccc3)ccc2O[C@@H]1CN(C)C(=O)NC1CCCCC1` belongs 13.9%; to `COc1ccc(NC(=O)N(C)C[C@@H]2Oc3c(NS(C)(=O)=O)cccc3C(=O)N([C@H](C)CO)C[C@H]2C)cc1`, 12.7%.
Turning to `O=C(c1ccccc1Br)N1CCN(c2ccc([N+](=O)[O-])c(NCc3cccnc3)c2)CC1`, the inhibition is 40.2%.
The value for `COc1ccc(CN(C)C[C@H]2Oc3c(NC(=O)C4CCCCC4)cccc3C(=O)N([C@@H](C)CO)C[C@H]2C)cc1` was 2.14%.
The value for `Cc1cc(Cl)c(S(=O)(=O)Nc2ccc3c(c2)OCCO3)cc1OCC(N)=O` was 20.2%; that for `C[C@@H]1CN([C@H](C)CO)C(=O)Cc2cc(NC(=O)CCN3CCOCC3)ccc2O[C@@H]1CN(C)S(C)(=O)=O` was 5.67%; that for `Cc1ccc(S(=O)(=O)Nc2ccc3c(c2)C(=O)N([C@@H](C)CO)C[C@H](C)[C@@H](CN(C)S(=O)(=O)c2ccc(C)cc2)O3)cc1` was -8.16%.
The value for `COC(=O)C1=CO[C@@H](O[C@@H]2O[C@H](CO)[C@@H](O)[C@H](O)[C@H]2O)[C@@H]2[C@@](C)(O)[C@@H](OC(=O)/C=C/c3ccc(OC)c(OC)c3)C[C@]12O` was 11.5%.
Turning to `Cc1ccc(OCC(=O)Nc2cccc(NC(=O)c3ccco3)c2)cc1C`, the inhibition was 30.6%.
The value for `Nc1nnc(SCC(=O)Nc2ccc(F)c(Cl)c2)s1` was 10%; that for `O=C(Nc1ccccc1)Nc1cc(C2CC2)nn1-c1ccccc1` was 16.4%; that for `COc1ccc(OC)c(S(=O)(=O)N(C)CC(=O)Nc2cccc(Cl)c2C)c1` was -0.499%.
To `COc1ccc(S(=O)(=O)Nc2ccc3c(c2)C(=O)N([C@H](C)CO)C[C@H](C)[C@@H](CN(C)Cc2ccc(-c4ccccc4)cc2)O3)cc1` belongs 39.1%.

As usually defined, the inhibition is the drop in the measured response relative to a control, in per cent.
